Screen size: about 370,000 compounds; about 4,800 (1.3%) were called active.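 The calls were made as follows: active = inhibition above about 21% made by adding two undisclosed values (limit read from the data); inactive = the rest.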 The sample as a whole holds a higher share of actives than the screen did.

For the test, the target named is Protein arginine N-methyltransferase 1 (Homo sapiens) (UniProt Q99873). Kind of test: PRMT1 methyltransferase inhibitors, primary screen, biochemical, fluorescence polarization (AID 652257). Particulars: recombinant PRMT1, activity-based probe fluorescence polarization; at 2.79 µM; active compounds read high. (In general: Fluorescence polarisation rises when a labelled molecule tumbles more slowly, as on binding a larger partner.)
Chain of Protein arginine N-methyltransferase 1 (Homo sapiens) (Q99873 whole entry, looked up): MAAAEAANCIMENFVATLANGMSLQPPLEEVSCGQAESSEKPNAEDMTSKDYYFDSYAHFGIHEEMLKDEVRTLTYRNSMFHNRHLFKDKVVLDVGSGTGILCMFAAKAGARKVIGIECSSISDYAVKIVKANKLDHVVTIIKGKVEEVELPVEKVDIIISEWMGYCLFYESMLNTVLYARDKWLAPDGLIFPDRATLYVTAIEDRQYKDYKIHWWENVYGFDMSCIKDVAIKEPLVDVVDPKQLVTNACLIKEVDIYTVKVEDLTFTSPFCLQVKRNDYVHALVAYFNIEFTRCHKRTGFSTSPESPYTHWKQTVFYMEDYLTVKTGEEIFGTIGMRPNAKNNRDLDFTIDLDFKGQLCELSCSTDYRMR
Broadly, the inhibition is the relative decrease from the control value, in per cent. Turning to `N#C/C(=C/c1ccc(N2CCCCC2)o1)C(=O)NCCc1c[nH]c2ccccc12`, the inhibition is -51.4% (inactive).
To `O=C(N[C@H](C(=O)N1CCC[C@H]1C(=O)NCCc1ccccc1Cl)c1ccccc1)c1ccccc1` belongs 4.7% (inactive).
To `Cc1c(NC(=O)/C=C/C(=O)O)cccc1[N+](=O)[O-]` belongs 70.3% (active).
With `CCn1c(=S)sc2c(=O)n(CC(=O)Nc3ccc(OC)cc3)c(C)nc21` the figure was 0.4% (inactive); with `CC(C)(C)OC(=O)NCc1cc(F)ccc1/C=C/S(=O)(=O)NCCc1ccccc1`, -0.49% (inactive); with `Cc1cc(NS(=O)(=O)c2ccc(NC(=O)CSc3nnc(-c4ccc(C(C)(C)C)cc4)n3Cc3ccco3)cc2)nc(C)n1`, 3.17% (inactive).
For the compound `COc1cc(NC(=S)NNC(=O)CC(C)C)c(OC)cc1Cl`, the inhibition was 5.88% (inactive).
Consider `CC(C)NC(=O)C(c1ccc(F)cc1)N(C(=O)CCC(=O)Nc1ccccn1)c1ccccc1F` (centres undefined), for which the inhibition is -0.59% (inactive).
As for `Oc1ccc(N2CCN(C(=S)NCc3ccccc3)CC2)cc1`, the inhibition is 23.4% (active).
To `COC(=O)[C@]12C[C@H](CC(=O)NCc3cccs3)C(=O)N(CCc3ccc(OC)c(OC)c3)C1=C[C@H](C(C)C)O[C@@H]2C1CC1` belongs -1.28% (inactive); to `O=C(CNS(=O)(=O)c1ccccc1F)N1CCN(c2ccccn2)CC1`, 2.96% (inactive).
With `O=C(OC12CCCN(C1)/C(=C/c1cccnc1)C2)C1CCCC1` (centres undefined) the figure was 0.1% (inactive); with `CCOC(=O)c1ccccc1NC(=O)CSc1nc2c(sc(=S)n2CC)c(=O)[nH]1`, 19% (inactive); with `O=C(NC1=CC(=O)c2ccccc2C1=O)c1ccccc1`, 36.9% (active).
With `COc1c(C(=O)N2CCCC2)ccc2ccccc12` the figure was 1.75% (inactive).
In the case of `CC(=O)N1CC[n+]2c(-c3ccc([N+](=O)[O-])cc3)csc21`, the inhibition is 52.3% (active).
Regarding `Cc1nnc(SCCCCSc2nnc(C)c(=O)[nH]2)[nH]c1=O`, the inhibition was 2.02% (inactive).
`CCOC(=O)c1ccc(NC(=S)N2CCN(c3ccccn3)CC2)cc1`: the inhibition is -2.24% (inactive).
With `CC(NCc1nc2ccccc2n1C)C12CC3CC(CC(C3)C1)C2` (centres undefined) the figure was 5.86% (inactive); with `CC(C)CNc1cccc2c1S(=O)(=O)N(Cc1cn(Cc3ccccc3C(F)(F)F)nn1)Cc1ccccc1O2`, 2.58% (inactive); with `Nc1[nH]c(/C=C2/CCCCC2n2[nH]c(=O)n(-c3ccccc3)c2=O)c(Cc2ccccc2)[n+]1Cc1ccccc1` (centres undefined), -2.27% (inactive).
To `O=S1(=O)c2c(NCc3ccco3)cccc2Oc2ccccc2CN1Cc1cn(Cc2cccc(C(F)(F)F)c2)nn1` belongs 0.88% (inactive).
Regarding `COc1ccc(-c2nn(C)c(=O)c3ccccc23)cc1NC(=O)COc1ccccc1`, the inhibition is 3.05% (inactive).
On to `CCN(C(=O)[C@@H](C1CC1)[C@@H](O)c1ccc2ccccc2c1)c1ccccc1`, for which the inhibition is -0.98% (inactive).
With `O=C(CSc1nnc(-c2cccc(Cl)c2)n1Cc1ccco1)Nc1ccc(OCc2ccccc2)cc1` the figure was -2.9% (inactive); with `O=C(NC(=S)Nc1ncccn1)c1ccccc1Br`, 21.4% (active).
Consider `C=CS(=O)(=O)N(Cc1nnn(Cc2ccccc2)c1Br)[C@H](C(=O)OC)C(C)C`, for which the inhibition was -6.2% (inactive).
`CCN(CC)C(=O)CC[C@H]1CC[C@]2(CCCN(Cc3ccc(Cl)cc3)C2)O1`: the inhibition was -4.34% (inactive).
In the case of `CN(C)[C@@H]1C(=O)C(C(N)=O)=C(O)[C@@]2(O)C(=O)C3=C(O)c4c(O)ccc(Cl)c4[C@@H](O)[C@H]3C[C@@H]12`, the inhibition was 32% (active).
To `Cc1cccc(C)c1NC(=O)N1CC(C)OC(C)C1` (centres undefined) belongs 1.08% (inactive).
To `COC(=O)c1ccc(/C=N/N2C(C)CCCC2C)cc1` (centres undefined) belongs -0.34% (inactive); to `COc1ccc(Cn2cc(COC(=O)N(C)Cc3ccccc3)nn2)cc1`, -6.72% (inactive).
`Nc1ccccc1C(=O)NC1CCCCNC1=O` (centres undefined): the inhibition is -3.31% (inactive).
To `CCOc1ccc(N(C)Cc2cc(=O)oc3ccc(OC)cc23)cc1` belongs -2.23% (inactive); to `O=S1(=O)c2c(cccc2N2CCSCC2)Oc2ccccc2CN1Cc1cn(Cc2ccc(F)cc2)nn1`, -0.69% (inactive); to `CNc1cncc(-c2ccc(NS(C)(=O)=O)cc2)n1`, 4.53% (inactive).
With `O=C1CC[C@@H](COc2ccc3[nH]cc(-c4ccccc4)c3c2-c2ccccc2)N1` the figure was -0.73% (inactive); with `O=C(NCc1ccco1)/C(=C/c1ccco1)NC(=O)c1ccccc1`, 7.1% (inactive); with `CN1C(=O)c2cccc3c(N)ccc(c23)C1=O`, 183% (active).
To `c1ccc2c(C[n+]3csc4ccccc43)cccc2c1` belongs 31.2% (active).
With `Cc1ccc(Cn2cc(CN3[C@@H](CC(C)C)COc4ccc(Cl)cc4S3(=O)=O)nn2)cc1`, the inhibition was -3.14% (inactive).
With `Clc1ccc(-n2c(COc3ccccc3)nnc2SCc2nc3ccccc3[nH]2)cc1` the figure was 4.16% (inactive); with `O=C(c1ccc[nH]c1=S)N1CCN(S(=O)(=O)c2ccc(Br)cc2Cl)CC1`, 31.8% (active).
In the case of `O=C(Nc1cc(F)cc(F)c1)OC1CCC12CCC(c1ccccc1)CC2` (centres undefined), the inhibition is -0.51% (inactive).
With `CCOC(=O)[C@]12CCCC=C1N(Cc1ccc(OC)cc1)C(=O)[C@@H]2CC(=O)N1CCOCC1` the figure was -1.02% (inactive); with `CC(C)N(Cc1nnc(-c2ccccc2Br)o1)C(=O)c1cc(Cl)nc2ccccc12`, -5.25% (inactive); with `Cc1ccccc1CN1C[C@@H]2C[C@@H](c3cn(C)nc3-c3ccccc3)N3CCC[C@@]23C1=O`, 67.8% (active).
With `COC(=O)C1CN(CC(C)C)CCS(=O)(=O)N1Cc1ccc(C)cc1` (centres undefined) the figure was 6.76% (inactive).
On to `N#CC1=C(N)Oc2[nH]c(=S)[nH]c(=O)c2C12C(=O)Nc1ccccc12` (centres undefined), for which the inhibition is 37.2% (active).
With `COC(=O)[C@]12C[C@H](CC(=O)N3CCOCC3)C(=O)N(Cc3ccc(Cl)cc3Cl)C1=C[C@H](COCc1ccccc1)O[C@@H]2C` the figure was 2.19% (inactive); with `CC(C)OC(=O)c1sc2nc3c(cc2c1N)C(=O)CCC3`, 0.71% (inactive); with `O=c1[nH]c2c(c(=O)n1-c1ccccc1)CCO2`, 3.18% (inactive).
With `CCNC(=O)CC1C(=O)N(c2ccc(F)cc2)C(=O)N1CCc1sccc1C` (centres undefined) the figure was -2.07% (inactive); with `CN=C(c1ccccc1)c1c(C)cccc1C`, -2.83% (inactive).
Regarding `O=C1/C(=C/c2cccs2)SC(=S)N1C1CCS(=O)(=O)C1` (centres undefined), the inhibition is 0.87% (inactive).
On to `CN(C)c1ccc(CNC(=O)CN2C(=O)COc3ccc(S(=O)(=O)N4CCCC4)cc32)cc1`, for which the inhibition is -4.13% (inactive).
To `COc1ccc(C(C)NC(=S)NC2CCCCC2)cc1OC` (centres undefined) belongs -2.42% (inactive).
In the case of `CCOc1ccc(N(CC(=O)NCCc2ccc(F)cc2)S(=O)(=O)c2ccccc2)cc1`, the inhibition was 1.75% (inactive).
In the case of `CN(C)c1ccc(Nc2c3c4c(cccc4n(C)c2=O)C(=O)c2ccccc2-3)cc1`, the inhibition is 56.4% (active).
To `O=C(NCCCN1CCN(c2ccc(F)cc2)CC1)Nc1ccc([N+](=O)[O-])cc1` belongs -0.66% (inactive); to `COc1ccc(Cl)cc1C(=O)NNC(=S)NC(=O)/C=C/c1ccco1`, -3.9% (inactive); to `Cc1cc(=O)[nH]c(SCC(=O)Nc2ccc(Cl)cc2C)n1`, -2.19% (inactive).
Take `CSc1ncnc2c1ncn2CC(=O)C1CCC2C3CCC4=CC(=O)CCC4(C)C3CCC12C` (centres undefined): the inhibition was 0.25% (inactive).
With `COC(=O)c1c(C)oc2ccc(N(C(=O)Oc3ccccc3)S(=O)(=O)c3ccccc3)cc12` the figure was 1.53% (inactive); with `O=C(COC(=O)c1ccc2c(c1)OCCO2)NCc1ccccc1Cl`, -2.85% (inactive).
With `COc1ccc(N=C2C=CC(=O)O2)cc1` the figure was 48.5% (active).
To `CCOC(=O)c1csc(NC(=O)C2CCCN(S(=O)(=O)c3ccc(Cl)s3)C2)n1` (centres undefined) belongs -5.11% (inactive).
Consider `O=C(COc1ccccc1O)NC1CCCC1`, for which the inhibition is 3.06% (inactive).
With `COc1ccc(OCC(=O)Nc2nnc(-c3ccco3)s2)cc1` the figure was 22.1% (active).
With `CC(=O)OC12CCCN(C1)/C(=C/c1ccncc1)C2` (centres undefined) the figure was -0.73% (inactive); with `COC(=O)Nc1nc2ccc(C(=O)C3CC3)cc2[nH]1`, -5.37% (inactive).
To `COc1cc(C(=O)Nc2cc(C(F)(F)F)ccc2N2CCOCC2)ccc1O` belongs -2.71% (inactive); to `Cc1c(C(C)c2ccccc2O)[nH]c2ccccc12` (centres undefined), 2.86% (inactive); to `Cc1sc(NC(=O)c2ccc3ncsc3c2)c(C(N)=O)c1C`, 33.8% (active).
As for `CC(=O)c1ccc(Cc2ncc(C(F)(F)F)cc2Cl)s1`, the inhibition was 1.39% (inactive).
To `Cc1ccc(NC(=O)Cc2cccc(F)c2)c(S(=O)(=O)N2CCOCC2)c1` belongs 0.91% (inactive); to `CCc1c(-c2ccccc2OC)ncn1CCc1ccccc1OC`, -6.39% (inactive); to `Cc1nnc(SCC2=C(C(=O)O)N3C(=O)C(NC(=O)Cn4nc(C)c(Cl)c4C)C3SC2)s1` (centres undefined), 34.1% (active).
In the case of `CC(C)CCC(=O)Nc1cc(S(=O)(=O)N2CCOCC2)ccc1N1CCCC1`, the inhibition was -0.42% (inactive).
With `O=C(Nc1cc(S(=O)(=O)N2CCOCC2)ccc1OCC(F)(F)F)c1ccc(N2CCCC2=O)cc1` the figure was -0.65% (inactive); with `COC(=O)C(C(=O)OC)c1ccccc1NS(=O)(=O)c1cccc2ccccc12`, -4.23% (inactive); with `CCN1C(=O)[C@H]2[C@@H](c3ccccc3)N[C@]3(CCCN(Cc4ccc(C)cc4)C3=O)[C@H]2C1=O`, -1.43% (inactive).
To `Cc1ccc(-n2c(SCC(=O)Nc3cccc4ccccc34)nnc2-c2ccco2)cc1` belongs 1.53% (inactive); to `CCOC(=O)c1cccc(NC(=O)CN(C)S(=O)(=O)c2ccc(-c3cocn3)s2)c1`, -6.43% (inactive).

Values taken from PubChem BioAssay AID652257 (The Scripps Research Institute Molecular Screening Center, 2013).
